SMILES strings stand for the structures. The campaign covered roughly 360,000 compounds. About 290 (0.081%) were called active. This is one part of a sample in which actives are shown more often than they occur. The call rests on the fitted dose curve; in most records, active means well fitted activation curve with a large enough effect; inconclusive means small, poorly fitted or top-dose-only effect; inactive means no such curve, though single readings can be large or run the other way.
Potency means the concentration at half of the fitted maximal effect.

In this test the target is Rap guanine nucleotide exchange factor 4 (Homo sapiens) (UniProt Q8WZA2). Kind of test: qHTS for Agonist of cAMP-regulated guanine nucleotide exchange factor 4 (EPAC2): primary screen. Further: nearly all actives have a fitted effect of over 50% in size. To be noted: biochemical qHTS; Potency: EPAC2 activation; series mostly up to 154 µM; activation: at the top concentration. The gist of the method: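 In this primary screen, activation is scored as increased exchange of BODIPY-GDP from Rap1B by 100 nM EPAC2, with 50 uM GDP as competitor. Signal is normalized to the 6.5 mM cAMP agonist control.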
Sequence of Rap guanine nucleotide exchange factor 4 (Homo sapiens) (Q8WZA2 whole entry, looked up): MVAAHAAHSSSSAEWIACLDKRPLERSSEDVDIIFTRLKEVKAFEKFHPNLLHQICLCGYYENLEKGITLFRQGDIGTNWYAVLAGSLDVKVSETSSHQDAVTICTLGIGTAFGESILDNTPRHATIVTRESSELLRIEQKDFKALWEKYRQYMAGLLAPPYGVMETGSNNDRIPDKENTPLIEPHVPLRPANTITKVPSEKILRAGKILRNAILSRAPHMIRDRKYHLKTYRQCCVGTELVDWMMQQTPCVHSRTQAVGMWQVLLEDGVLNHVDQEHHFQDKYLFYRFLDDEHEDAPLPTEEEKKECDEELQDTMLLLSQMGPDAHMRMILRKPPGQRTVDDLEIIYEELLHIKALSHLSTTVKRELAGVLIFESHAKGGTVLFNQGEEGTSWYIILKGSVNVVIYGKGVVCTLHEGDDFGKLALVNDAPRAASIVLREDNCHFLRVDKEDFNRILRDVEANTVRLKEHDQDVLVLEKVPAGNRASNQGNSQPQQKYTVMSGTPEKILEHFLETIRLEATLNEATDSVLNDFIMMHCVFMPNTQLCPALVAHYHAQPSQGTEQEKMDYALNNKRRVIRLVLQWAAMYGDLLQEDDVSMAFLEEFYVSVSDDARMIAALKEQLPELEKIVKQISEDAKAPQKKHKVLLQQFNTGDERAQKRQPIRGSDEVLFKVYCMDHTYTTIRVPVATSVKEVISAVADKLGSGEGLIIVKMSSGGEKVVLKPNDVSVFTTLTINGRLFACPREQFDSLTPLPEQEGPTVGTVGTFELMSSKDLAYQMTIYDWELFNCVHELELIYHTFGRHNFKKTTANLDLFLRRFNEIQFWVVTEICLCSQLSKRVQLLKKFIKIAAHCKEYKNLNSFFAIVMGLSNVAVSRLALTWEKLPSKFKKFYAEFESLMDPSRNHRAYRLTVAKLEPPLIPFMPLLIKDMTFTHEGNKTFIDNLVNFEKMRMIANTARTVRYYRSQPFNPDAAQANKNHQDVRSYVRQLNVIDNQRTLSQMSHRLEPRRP
For orientation: Quantitative high-throughput screening tests each substance at several concentrations.
As for `CSc1nnnn1-c1c(C)cc(C)cc1C`, the “activation” value was 1.26% (inactive).
For the compound `NC1=NOC(=O)C1C1CCCCC1` (stereo not drawn), the “activation” value is 4.28% (inactive).
Consider `CC1=C/C(=N\OS(=O)(=O)c2ccccc2)C=CC1=O`, for which the “activation” value is -8.64% (inactive).
On to `CCN(CC)c1ccc2oc(=O)c(C)nc2c1`, for which the Potency was 100 µM (active).
Consider `CC(C)CNC(=O)/C=C/C(=O)O`, for which the “activation” value is -0.711% (inactive).
For the compound `Cc1ccc(CNC(=O)C2CCN(S(=O)(=O)c3ccc4nc5c(c(C(=O)O)c4c3)CC(C)CC5)CC2)cc1` (stereo not drawn), the “activation” value was 3.48% (inactive).
For `Cc1ccc(CNC(=O)c2cccc3c2C(=O)c2ccc(N4CCC(C)CC4)cc2S3(=O)=O)cc1`, the Potency was 89.1 µM (active).
With `COc1ccc(S(=O)(=O)N2CCCC(C(=O)Nc3ccc(NC(=O)c4ccccn4)cc3)C2)cc1` (stereo not drawn), the “activation” value was 2.47% (inactive).
Same read-out and setting: under `CCCCc1nc2cc(C(=O)N3CCCCC3CCO)ccc2o1` (stereo not drawn) stands 10.4% (inactive); under `CCOc1ccccc1NC(=O)C1CCC(CNc2c(N3CCOCC3)c(=O)c2=O)CC1` (stereo not drawn), 4.75% (inactive); under `CCCN(CC(=O)Nc1ccc(OC)c(OC)c1)CC(=O)Nc1ccc(F)c(F)c1F`, 22% (inactive).
`COc1ccc(/C=C(\C#N)C(=O)ONC2=NCCCCC2)cc1`: the “activation” value is -1.64% (inactive).
As for `NC(=O)C1CCN(C(=O)c2ccc3c(=O)n(Cc4cccc(Br)c4)c(=S)[nH]c3c2)CC1`, the “activation” value was 10.4% (inactive).
In the case of `COc1cccc(NC(=O)CSc2nnc(Cc3ccc(OC)c(OC)c3)o2)c1`, the “activation” value is -2.83% (inactive).
Take `CCc1nccn1CCC(=O)N1CCCC(N2CCN(c3ccccc3F)CC2)C1` (stereo not drawn): the “activation” value is 2.69% (inactive).
As for `CCCCN(C1CCS(=O)(=O)C1)S(=O)(=O)c1ccc(C(C)C)cc1` (stereo not drawn), the “activation” value is 8% (inactive).
As to `Cn1c(=O)[nH]c(=O)c2c1[nH]c(=S)n2Cc1ccccc1`, the “activation” value was 6.68% (inactive).
For the compound `C=CCn1c(N)c(S(=O)(=O)c2cccs2)c2nc3ccccc3nc21`, the Potency is 10 µM (active).
Consider `CC1=C(C(=O)N(C(C)C)C(C)C)CC(CC(=O)NCC2CCCCC2)C(=O)N1Cc1ccccc1` (stereo not drawn), for which the “activation” value is -0.709% (inactive).
With `COc1ccc(NC(=O)CCCOc2ccc(C(C)=O)cc2)cc1S(=O)(=O)N1CCCCC1`, the “activation” value was 10.2% (inactive).
As to `CCCCn1c(N)c(N(CCC(C)C)C(=O)c2ccc(COc3ccccc3)o2)c(=O)[nH]c1=O`, the “activation” value was -3.53% (inactive).
Consider `CCCn1c(C)cc(/C=C(\C#N)C(=O)OCC(=O)N(C)c2c(N)n(Cc3ccccc3)c(=O)[nH]c2=O)c1C`, for which the “activation” value was 16.6% (inactive).
The same measure, in the same setting: to `Cc1cc(-c2ccccc2)n2nc(C)c(-c3ccccc3)c2n1` belongs 14.6% (inactive); to `CCOC(=O)/C(C#N)=C\c1c(C)cc(C)c(COC(C)=O)c1C`, 6.7% (inactive); to `COc1ccc(-c2nnc(SCC(=O)Nc3cccnc3Cl)n2C)cc1`, -1.22% (inactive).
Regarding `CN(C)C(=O)c1nc2ccc(Cl)cn2c1CNCc1cccc(OC(F)(F)F)c1`, the “activation” value was -1.56% (inactive).
With `CCN(CC)CCn1c(N)c(S(=O)(=O)c2ccccc2)c2nc3ccccc3nc21`, the “activation” value was 12.3% (inactive).
In the case of `Cc1ccc(C2(C(F)(F)F)N=C3Sc4cc(C)cc(C)c4N3C(=O)N2)cc1` (stereo not drawn), the “activation” value was 1.9% (inactive).
Take `CCn1nc(C)c(CNC(=O)C2CCC(=O)N(Cc3cccc(F)c3)C2)c1C` (stereo not drawn): the “activation” value is 3.65% (inactive).
For the compound `COc1ccccc1CNC(=O)CN1CCC(n2cnc3cc(F)ccc32)CC1`, the “activation” value was 6.15% (inactive).
As for `CN(Cc1nc2ccccc2c(=O)[nH]1)Cc1cc(=O)oc2ccc3ccccc3c12`, the “activation” value is 11.7% (inactive).
The same measure, in the same setting: under `COC(=O)c1sc(N2CCN(Cc3ccccc3)CC2)nc1N` stands 5.94% (inactive); under `CCc1cc2c(=O)c(-c3ccon3)c(N)oc2cc1OC`, 5.83% (inactive).
As for `O=C(CCCl)Nc1ccc(S(=O)(=O)NCc2ccco2)cc1`, the “activation” value is 4.68% (inactive).
`Cc1cc(OCC(=O)N(C)c2c(N)n(Cc3ccccc3)c(=O)[nH]c2=O)c(C(C)C)cc1Cl`: the “activation” value was -6.45% (inactive).
Regarding `CCCC(=O)NC(=S)Nc1ccc(CN2CCOCC2)cc1`, the “activation” value was 12.4% (inactive).
Turning to `CCCNC(=O)CCc1c(C)nc2c(c(C)nn2-c2ccccc2)c1C`, the “activation” value is 6.91% (inactive).
For `C[n+]1ccc(/C=C/c2c[nH]c3ccccc23)cc1`, the Potency was 100 µM (active).
In the case of `CSCCC(NC(N)=O)C(=O)N(C)CC(=O)Nc1ccc(C)cc1` (stereo not drawn), the “activation” value was 0.0352% (inactive).
As for `O=C(NC1(C(F)(F)F)N=C2SCCN2C1=O)c1ccco1` (stereo not drawn), the “activation” value is 2.62% (inactive).
Take `CC(C)C[C@H]1CN=C(Nc2ccccc2)N1CC1CCCCC1`: the “activation” value was -4.46% (inactive).
For `C=CCN1CN(S(=O)(=O)c2ccc(OC)cc2)c2nc3ccccc3nc21`, the “activation” value was 7.14% (inactive).
`Cc1ccc(SCC(=O)c2cc(C)c(OC(=S)N(C)C)c(C)c2)cc1`: the “activation” value was 0.372% (inactive).
For `CSc1cc(C)[nH]c(=O)n1`, the “activation” value was 3.8% (inactive).
For `Cc1cc(C)cc(N(CC(=O)NCC2CCCO2)S(=O)(=O)c2c(C)noc2C)c1` (stereo not drawn), the “activation” value was 0.467% (inactive).
With `CCN(CC)CCCC(C)n1c2nc(=O)[nH]c(=O)c-2nc2cc(Cl)ccc21` (stereo not drawn), the Potency was 100 µM (active).
On to `NC(=O)COC(=O)c1sc2cc(F)ccc2c1Cl`, for which the “activation” value was -6.18% (inactive).
Same read-out and setting: to `O=C(CNC(c1ccccc1)c1ccccc1)Nc1ccc(F)cc1` belongs 14.2% (inactive); to `Cn1ncc(N2CCN(S(=O)(=O)c3ccc(Br)cc3)CC2)c(Cl)c1=O`, 13.2% (inactive).
As for `COc1cc(C)c(Cl)cc1S(=O)(=O)n1ccnc1`, the “activation” value is 7.42% (inactive).
For the compound `CCN(CC)c1ncnc2c1ncn2[C@H]1CN(Cc2cccs2)C[C@@H](CO)O1`, the “activation” value was 4.11% (inactive).
Consider `O=C(O)CCCn1c(=O)c2cccn2c2ccc(F)cc21`, for which the “activation” value is 14.3% (inactive).
Still for that read-out and setting: under `Cc1cccc(C2c3[nH]c4ccccc4c3CCN2C(=O)c2cc(-c3cccn3C)n[nH]2)n1` (stereo not drawn) stands 10.9% (inactive); under `O=C(Nc1ccccc1)Oc1cccc2cccnc12`, -3.88% (inactive); under `Cc1ccc2c(=O)oc(N(C)C)nc2c1`, 24.5% (inactive).
As for `COc1cccc(N=c2oc3c(C)ncc(CO)c3cc2C(N)=O)c1`, the “activation” value is 1.86% (inactive).
For the compound `COc1ccc(OCC(=O)OCC(=O)Nc2ccc(S(=O)(=O)N3CCCCC3)cc2)cc1`, the “activation” value was 7.5% (inactive).
Still for that read-out and setting: under `COCc1cc(C)nc2sc(C(=O)NC3CCCCC3)c(N)c12` stands 2.58% (inactive).

Source of the values: PubChem BioAssay AID720711 (National Center for Advancing Translational Sciences (NCATS), 2013).
